Measurements published in ChEMBL document CHEMBL3433997, “St. Jude Leishmania screening dataset” (2016).

Target: Solute carrier family 2, facilitated glucose transporter member 1 (Homo sapiens) (UniProt P11166)
Test: ST_JUDE_LEISH: Cytotoxicity at 2uM final concentration against transgenic Leishmania Mexicana promastigotes LmGLUT1 that are glucose transport deficient and complemented with the human glucose transporter GLUT1. Activity is measured by DNA content using SYBR green in vitro
Assay type: functional

Solute carrier family 2, facilitated glucose transporter member 1 (Homo sapiens), sequence (P11166 whole entry): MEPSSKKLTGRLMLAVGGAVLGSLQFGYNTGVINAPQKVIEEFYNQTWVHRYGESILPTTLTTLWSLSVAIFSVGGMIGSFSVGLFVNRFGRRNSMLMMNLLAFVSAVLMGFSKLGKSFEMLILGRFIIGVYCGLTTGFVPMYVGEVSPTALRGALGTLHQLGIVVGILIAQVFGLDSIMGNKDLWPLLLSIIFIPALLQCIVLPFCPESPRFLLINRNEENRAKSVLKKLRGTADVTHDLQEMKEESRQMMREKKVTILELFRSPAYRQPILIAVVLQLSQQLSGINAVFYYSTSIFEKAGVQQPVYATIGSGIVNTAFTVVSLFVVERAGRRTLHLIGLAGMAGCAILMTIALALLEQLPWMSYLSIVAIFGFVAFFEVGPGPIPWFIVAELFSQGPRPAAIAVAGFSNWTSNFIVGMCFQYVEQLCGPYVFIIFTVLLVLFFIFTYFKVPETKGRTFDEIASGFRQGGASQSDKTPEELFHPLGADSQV

| Structure (SMILES) | inhibition [%] |
| --- | --- |
| CCn1ccc2c(N3CCCC3=O)cc(C(=O)N[C@@H](Cc3ccccc3)[C@H](O)CNC3CCCCC3)cc21 | 4.2 |
| Cc1nc2ccc(NC(=O)Nc3ccnc4ccc(C(F)(F)F)cc34)cc2o1 | 5.89 |
| Clc1ccc(OCc2ccccc2)c(-c2nc(-c3nc4ccc(Cl)cc4[nH]3)cs2)c1 | 3.08 |
| COc1ccc2nccc([C@H](O)CN3CCC(NCc4cc(C)c5c(c4)OCCO5)CC3)c2n1 | 5.84 |
| CC(=O)Nc1nc(C(=O)Nc2ccc(-c3ccc(-c4nc5ccccc5[nH]4)cc3)cc2)cs1 | 4.03 |
| N#C/N=C(\NCCCCCCCCN/C(=N\C#N)NCCSCc1csc(N=C(N)N)n1)NCCCSc1csc(N=C(N)N)n1 | -0.03 |
| Cc1cccc(CN2CCCC3(CCN(Cc4ccccc4O)C3)C2)c1 (stereo not given) | 2.62 |
| CNc1ccc(CNCc2cccc(-c3ccc(-c4nc5cccc(C)c5[nH]4)cc3)c2)cc1 | 7.63 |
| c1ccc(Oc2ccc(Nc3ccnc4cc(-c5ccc(CN6CCCCC6)o5)ccc34)cc2)nc1 | -2.19 |
| CNCc1ccc(-c2cccc(CNCc3ccc(-c4ccccc4)cc3)c2)c(C(=O)OC)c1 | 1.39 |
| COc1cc(OC)cc(-c2nn(-c3ccc([N+](=O)[O-])cc3C#N)c(=S)n2Cc2ccco2)c1 | 0.03 |
| O=C(Nc1ccc(CN2CCN(S(=O)(=O)c3ccc(Cl)s3)CC2)cc1)c1cccs1 | 8.13 |
| CC(Cc1ccc(OCCCCOc2ccccc2)cc1)NCCc1ccc(Oc2ccccc2)cc1 (stereo not given) | 87.5 |
| O=C(Nc1ccc(-c2cccc(-c3nc4cc(C(F)(F)F)ccc4[nH]3)c2)cc1)c1csnn1 | 16.1 |
| O=c1cc(NCCCNCc2cn(S(=O)(=O)c3ccccc3)c3ccccc23)[nH]c2ccccc12 | -0.4 |
| CN(C)Cc1cccc(-c2cnc(N)c(-c3nc4cc(S(C)(=O)=O)ccc4[nH]3)c2)c1 | 2.57 |
| O=C(Nc1cccc(-c2cccc(-c3nc4cc(F)ccc4[nH]3)c2)c1)c1ccoc1 | 2.86 |
| Cn1nccc1C(=O)NCCNCc1cccc(-c2ccc(-c3nc4ccccc4[nH]3)s2)c1 | -0.55 |
| O=C(Nc1cccc(-c2cccc(-c3nc4cc(F)ccc4[nH]3)c2)c1)c1c[nH]cn1 | -0.8 |
| c1ccn2c(Sc3ncnc4sccc34)ncc2c1 | -0.89 |

| Structure (SMILES) | inhibition [%] |
| --- | --- |
| COc1ccc2nccc([C@@H](O)CN3CCC(NCc4ccc5scnc5c4)CC3)c2c1 | 3.81 |
| CN1N=C2c3ccccc3CCC2C1c1ccc(C#N)cc1 (stereo not given) | 12.4 |
| Cc1ccc(O)cc1Nc1ccnc2ccc(-c3csc(CNCCN4CCOCC4)n3)cc12 | 3.28 |
| CN(C)Cc1ccc(-c2cc3ncnc(Nc4ccc(OCc5cccc(F)c5)c(Cl)c4)c3s2)[nH]1 | 3.19 |
| O=[N+]([O-])c1cccc(C(Nc2ccccn2)c2ccc3cccnc3c2O)c1 (stereo not given) | 4.63 |
| CC(C)COc1ccc(Cl)cc1Cc1ccc(-c2nc3cc(F)c(F)cc3[nH]2)o1 | 3.02 |
| CCCCCCn1ccc2c3c(N)nc(N)nc3ccc21 | 104 |
| Cc1c(F)cc(C(=O)NC2CC2)cc1-c1ccc2c(cnn2S(=O)(=O)c2ccc(Cl)s2)c1 | 3.04 |
| O=C(NC1CCN(Cc2ccc3c(c2)OCCO3)CC1)c1ccc(-c2cccc(Cl)c2)s1 | 5.55 |
| COc1ccccc1CNC(=O)CCn1c(=O)[nH]c2ccsc2c1=O | 2.58 |
| CCCCCN1CCCC(NS(=O)(=O)c2ccc(C(=O)Nc3ccc(C(F)(F)F)cc3)cc2)C1 (stereo not given) | 6.19 |
| Cc1cccc(-c2c(C)nc(N)nc2N)c1 | 4.96 |
| CC1Cc2ccccc2N1CC(=O)Nc1cc(C(F)(F)F)ccc1-n1cncn1 (stereo not given) | 1.94 |
| Cc1nc2nc(N)nc(N)c2c(C)c1Cc1cccs1 | 1.85 |
| O=C(NCCCCN1CCC(c2ccc3c(c2OCCO)CCCC3)CC1)c1sc(-c2ccc(C(F)(F)F)cc2)nc1CO | 3.31 |
| CCN(CC)CCN(Cc1ccc(-c2ccc(C(F)(F)F)cc2)cc1)C(=O)Cn1c(CCc2c(F)cc(F)cc2F)nc(=O)c2ccccc21 | -0.61 |
| O=C(O)c1ccc(OCOCOc2ccc(C(=O)O)c(O)c2)cc1O | 5.67 |
| CCNc1cc(C(=O)N[C@@H](Cc2ccccc2)[C@H](O)CN[C@@H]2CCc3ccccc32)cc(N2CCCC2=O)c1 | 10.5 |
| CCOC(=O)C1CCN(CCCNC(=O)/C(=C/C=C/c2cc3cc(Cl)c(Cl)cc3[nH]2)OC)CC1 | -1.12 |
| CCc1ccc(CN(CCCOc2cccc(CC(=O)NCc3c[nH]cn3)c2)Cc2ccc(-n3ccnc3)cc2)cc1 | 2.55 |

Target: Hexose transporter 1 (Plasmodium falciparum) (UniProt O97467)
Test: ST_JUDE_LEISH: Cytotoxicity at 2uM final concentration against transgenic Leishmania Mexicana promastigotes LmPfHT that are glucose transport deficient and complemented with the Plasmodium falciparum hexose transporter. Activity is measured by DNA content using SYBR green in vitro
Assay type: functional

| Structure (SMILES) | inhibition [%] |
| --- | --- |
| CCn1ccc2c(N3CCCC3=O)cc(C(=O)N[C@@H](Cc3ccccc3)[C@H](O)CNC3CCCCC3)cc21 | 7.08 |
| Cc1nc2ccc(NC(=O)Nc3ccnc4ccc(C(F)(F)F)cc34)cc2o1 | 10.7 |
| Clc1ccc(OCc2ccccc2)c(-c2nc(-c3nc4ccc(Cl)cc4[nH]3)cs2)c1 | 2.99 |
| COc1ccc2nccc([C@H](O)CN3CCC(NCc4cc(C)c5c(c4)OCCO5)CC3)c2n1 | 8.31 |
| CC(=O)Nc1nc(C(=O)Nc2ccc(-c3ccc(-c4nc5ccccc5[nH]4)cc3)cc2)cs1 | 2.54 |
| N#C/N=C(\NCCCCCCCCN/C(=N\C#N)NCCSCc1csc(N=C(N)N)n1)NCCCSc1csc(N=C(N)N)n1 | 0.11 |
| Cc1cccc(CN2CCCC3(CCN(Cc4ccccc4O)C3)C2)c1 (stereo not given) | 1.27 |
| CNc1ccc(CNCc2cccc(-c3ccc(-c4nc5cccc(C)c5[nH]4)cc3)c2)cc1 | 5.63 |
| c1ccc(Oc2ccc(Nc3ccnc4cc(-c5ccc(CN6CCCCC6)o5)ccc34)cc2)nc1 | -1.27 |
| CNCc1ccc(-c2cccc(CNCc3ccc(-c4ccccc4)cc3)c2)c(C(=O)OC)c1 | 2.72 |
| COc1cc(OC)cc(-c2nn(-c3ccc([N+](=O)[O-])cc3C#N)c(=S)n2Cc2ccco2)c1 | -1.55 |
| O=C(Nc1ccc(CN2CCN(S(=O)(=O)c3ccc(Cl)s3)CC2)cc1)c1cccs1 | 7.45 |
| CC(Cc1ccc(OCCCCOc2ccccc2)cc1)NCCc1ccc(Oc2ccccc2)cc1 (stereo not given) | 84.7 |
| O=C(Nc1ccc(-c2cccc(-c3nc4cc(C(F)(F)F)ccc4[nH]3)c2)cc1)c1csnn1 | 23.4 |
| O=c1cc(NCCCNCc2cn(S(=O)(=O)c3ccccc3)c3ccccc23)[nH]c2ccccc12 | -0.55 |
| CN(C)Cc1cccc(-c2cnc(N)c(-c3nc4cc(S(C)(=O)=O)ccc4[nH]3)c2)c1 | 5.29 |
| O=C(Nc1cccc(-c2cccc(-c3nc4cc(F)ccc4[nH]3)c2)c1)c1ccoc1 | 1.64 |
| Cn1nccc1C(=O)NCCNCc1cccc(-c2ccc(-c3nc4ccccc4[nH]3)s2)c1 | -0.8 |
| O=C(Nc1cccc(-c2cccc(-c3nc4cc(F)ccc4[nH]3)c2)c1)c1c[nH]cn1 | -0.5 |
| c1ccn2c(Sc3ncnc4sccc34)ncc2c1 | -1.87 |

| Structure (SMILES) | inhibition [%] |
| --- | --- |
| COc1ccc2nccc([C@@H](O)CN3CCC(NCc4ccc5scnc5c4)CC3)c2c1 | 2.6 |
| CN1N=C2c3ccccc3CCC2C1c1ccc(C#N)cc1 (stereo not given) | 9.98 |
| Cc1ccc(O)cc1Nc1ccnc2ccc(-c3csc(CNCCN4CCOCC4)n3)cc12 | 2.25 |
| CN(C)Cc1ccc(-c2cc3ncnc(Nc4ccc(OCc5cccc(F)c5)c(Cl)c4)c3s2)[nH]1 | 2.49 |
| O=[N+]([O-])c1cccc(C(Nc2ccccn2)c2ccc3cccnc3c2O)c1 (stereo not given) | 5.86 |
| CC(C)COc1ccc(Cl)cc1Cc1ccc(-c2nc3cc(F)c(F)cc3[nH]2)o1 | 1.87 |
| CCCCCCn1ccc2c3c(N)nc(N)nc3ccc21 | 101 |
| Cc1c(F)cc(C(=O)NC2CC2)cc1-c1ccc2c(cnn2S(=O)(=O)c2ccc(Cl)s2)c1 | 1.53 |
| O=C(NC1CCN(Cc2ccc3c(c2)OCCO3)CC1)c1ccc(-c2cccc(Cl)c2)s1 | 5.55 |
| COc1ccccc1CNC(=O)CCn1c(=O)[nH]c2ccsc2c1=O | 3.17 |
| CCCCCN1CCCC(NS(=O)(=O)c2ccc(C(=O)Nc3ccc(C(F)(F)F)cc3)cc2)C1 (stereo not given) | 4.12 |
| Cc1cccc(-c2c(C)nc(N)nc2N)c1 | 2.06 |
| CC1Cc2ccccc2N1CC(=O)Nc1cc(C(F)(F)F)ccc1-n1cncn1 (stereo not given) | 2.01 |
| Cc1nc2nc(N)nc(N)c2c(C)c1Cc1cccs1 | 1.16 |
| O=C(NCCCCN1CCC(c2ccc3c(c2OCCO)CCCC3)CC1)c1sc(-c2ccc(C(F)(F)F)cc2)nc1CO | 2.17 |
| CCN(CC)CCN(Cc1ccc(-c2ccc(C(F)(F)F)cc2)cc1)C(=O)Cn1c(CCc2c(F)cc(F)cc2F)nc(=O)c2ccccc21 | 0.48 |
| O=C(O)c1ccc(OCOCOc2ccc(C(=O)O)c(O)c2)cc1O | 5.54 |
| CCNc1cc(C(=O)N[C@@H](Cc2ccccc2)[C@H](O)CN[C@@H]2CCc3ccccc32)cc(N2CCCC2=O)c1 | 2.63 |
| CCOC(=O)C1CCN(CCCNC(=O)/C(=C/C=C/c2cc3cc(Cl)c(Cl)cc3[nH]2)OC)CC1 | 4.1 |
| CCc1ccc(CN(CCCOc2cccc(CC(=O)NCc3c[nH]cn3)c2)Cc2ccc(-n3ccnc3)cc2)cc1 | 2.84 |
